The campaign covered roughly 30,000 compounds. About 190 (0.63%) were called active. What follows is part of a selection rich in actives, with near analogues and random picks from the rest. Values without a mark were called inactive. Rule as the data show it: active = viability loss activity score above about 50%; inconclusive = no clear call, values can overlap the other calls; inactive = below about 35%.
Test: cytotoxicity in HRASV12-transformed BJ fibroblasts – cell-based, luminescence, CellTiterGlo ATP, primary screen (AID 2275);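 also: higher score means fewer live cells and less ATP luminescence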
Details: BJeLR fibroblasts viability, 48 h, hits give high values, HRASV12, hTERT and SV40 LT/ST transformed, concentration not given here
In the case of `COc1ccc(S(=O)(=O)NCCN2CCOCC2)cc1-c1nnc2c3ccccc3c(C)nn12`, the viability loss activity score is reported as 13.3%.
`O=C(NCCc1ccccc1)c1ccc(NC2=NC3CS(=O)(=O)CC3S2)cc1` (centres undefined) gave a viability loss activity score of 2.13%.
Work on `O=C(NC1CCCCC1)C1CCC(CNS(=O)(=O)c2ccccc2)CC1` (centres undefined) yielded a viability loss activity score of 6.1%.
`Cc1nnn(C23CC4CC(CC(CC(=O)Nc5ccc(Cl)cc5)(C4)C2)C3)n1` gave a viability loss activity score of -2.2%.
For `N/C(C[n+]1ccccc1)=N\O`, the viability loss activity score was -4.49%.
In the case of `Cc1ccc(S(=O)(=O)c2no[n+]([O-])c2S(=O)(=O)c2ccc(C)cc2)cc1`, the viability loss activity score is reported as 62% (active).
In the case of `Cc1ccc(OCC(=O)Nc2ccc(-c3nn4c(C)nnc4s3)cc2)cc1`, the viability loss activity score is reported as -1.91%.
Work on `Cc1ccc2c(c1)N(CCC(=O)NC1CCC(C)CC1)C(=O)CO2` (centres undefined) yielded a viability loss activity score of -1.39%.
With `Cc1ccc(S(=O)(=O)N(CC(=O)Nc2ccc3c(c2)OCCO3)C2CCCCC2)cc1` the viability loss activity score was -4.45%.
`COc1ccc(S(=O)(=O)N(C)C[C@H]2Oc3ccc(NS(C)(=O)=O)cc3C(=O)N([C@H](C)CO)C[C@H]2C)cc1` gave a viability loss activity score of 4.8%.
In the case of `N=c1n(CC(=O)c2ccc(Cl)c(Cl)c2)c2ccccc2n1Cc1ccccc1`, the viability loss activity score is reported as 0.84%.
`CCCCn1c(-c2ccc(Br)cc2)nc2ccccc21` showed a viability loss activity score of -1.15%.
In the case of `CC(C)NC(=O)Nc1ccc2c(c1)C(=O)N([C@@H](C)CO)C[C@H](C)[C@H](CN(C)S(=O)(=O)c1cccs1)O2`, the viability loss activity score is reported as -2.18%.
`CCC(NCC(O)Cn1c2ccccc2c2ccccc21)C(=O)O` (centres undefined) gave a viability loss activity score of -1.06%.
`OC(CN1CCN(C2c3ccccc3-c3ccccc32)CC1)c1ccccc1` (centres undefined) gave a viability loss activity score of 0.265%.
With `COC(Cn1c(SCC(=O)c2cccc(C(F)(F)F)c2)nnc1-c1ccc(Cl)cc1)OC` the viability loss activity score was 2.18%.
`CC1=C(C(=O)OC2CC(C)CCC2C(C)C)C(c2ccc(Br)cc2)n2nnnc2N1` (centres undefined) showed a viability loss activity score of -1.4%.
Work on `Cc1cc(C(C)(C)C)cc(S(=O)(=O)Nc2ccc(C(=O)N3CCC(C)CC3)cc2)c1C` yielded a viability loss activity score of -6.82%.
For `CC(C)N(Cc1nc(-c2ccccc2)no1)C(=O)CCc1ccccc1`, the viability loss activity score was -7.42%.
For `Cc1ccc(S(=O)(=O)N(C)C[C@@H]2Oc3ccc(NS(=O)(=O)c4cccs4)cc3C(=O)N([C@@H](C)CO)C[C@H]2C)cc1`, the viability loss activity score was -3.75%.
With `Cc1cc(Sc2nnc(C)s2)c2ccccc2n1` the viability loss activity score was 34.4%.
`CCOc1ccc(NC(=O)Cn2c3c(c(-c4ccccc4)cc2=O)CCCC3)cc1` showed a viability loss activity score of 3.03%.
With `COc1ccc(S(=O)(=O)N(C)C[C@H]2Oc3ccc(N(C)C)cc3C(=O)N([C@@H](C)CO)C[C@@H]2C)cc1` the viability loss activity score was 0.729%.
With `CN(Cc1ccccc1)C(=O)c1cc(-c2ccc(Cl)cc2)on1` the viability loss activity score was 3.08%.
`CN1c2ccccc2C(C)(C)C12Cc1cc(NS(=O)(=O)c3ccc(Cl)cc3)ccc1O2` (centres undefined) gave a viability loss activity score of 0.312%.
With `COc1ccc(S(=O)(=O)Nc2cccc3c2O[C@@H](CN(C)Cc2ccc(-c4ccccc4)cc2)[C@H](C)CN([C@H](C)CO)C3=O)cc1` the viability loss activity score was 1.26%.
In the case of `COc1ccc(-n2nc(C(=O)NC3CCCC(C)C3C)c3c4ccccc4n(C)c3c2=O)cc1` (centres undefined), the viability loss activity score is reported as 0.653%.
Molecule `CC(C)NC(=O)N(C)C[C@H]1Oc2ccc(NC(=O)CCCCCC(=O)Nc3ccccc3N)cc2C(=O)N([C@@H](C)CO)C[C@@H]1C` has a viability loss activity score of -2.79%.
With `CSc1nc(COc2ccc(C(C)(C)C)cc2)nc(-n2cccc2)c1C#N` the viability loss activity score was -2.33%.
Molecule `Cc1ccc(CNC(=O)CCC(=O)Nc2ccc3nc(N4CCCCC4)cc(C)c3c2)cc1` has a viability loss activity score of 0.494%.
`CC(c1ccccc1)N1C(=O)c2ccccc2C1Nc1ccc(F)cc1` (centres undefined) showed a viability loss activity score of -2.92%.
With `Cc1ccc(S(=O)(=O)N(C)C[C@@H]2Oc3c(NC(=O)NC(C)C)cccc3C(=O)N([C@H](C)CO)C[C@H]2C)cc1` the viability loss activity score was 0.297%.
Work on `Cc1noc(C)c1S(=O)(=O)Nc1ccc2c(c1)C(=O)N([C@@H](C)CO)C[C@H](C)[C@H](CN(C)Cc1ccc(C(=O)Nc3ccccc3N)cc1)O2` yielded a viability loss activity score of 6.72%.
In the case of `CC(C)c1ccc(S(=O)(=O)N2CCN(S(=O)(=O)c3ccc(C(C)C)cc3)C(C)C2)cc1` (centres undefined), the viability loss activity score is reported as 4.1%.
Work on `C=CC[C@H]1Cc2ccccc2[C@H](CC=C)N1` yielded a viability loss activity score of 5.12%.
Work on `O=C1C2=C(Nc3ccccc3S(=O)(=O)C2c2ccc(Cl)cc2)c2ccccc21` (centres undefined) yielded a viability loss activity score of 0.962%.
Molecule `CN(C)c1ccc(C2CC(c3ccc(Br)cc3)=NN2S(C)(=O)=O)cc1` (centres undefined) has a viability loss activity score of 6.95%.
Molecule `O=C(CC(O)(c1ccccc1)C(F)(F)F)c1ccccc1` (centres undefined) has a viability loss activity score of -2.63%.
For `CCCC(=O)N1CCC(c2c[nH]c3ccccc23)(c2c[nH]c3ccccc23)CC1`, the viability loss activity score was 5.31%.
In the case of `Cc1ccc(S(=O)(=O)Nc2ccc3c(c2)C(=O)N([C@@H](C)CO)C[C@@H](C)[C@@H](CN(C)S(=O)(=O)c2ccc(C)cc2)O3)cc1`, the viability loss activity score is reported as 3.23%.
In the case of `CCN(C(=O)c1coc(=O)c2ccccc12)c1cccc(C(F)(F)F)c1`, the viability loss activity score is reported as 0.65%.
`COC(=O)C1=C(C)N(C)C(=S)NC1c1ccccc1` (centres undefined) showed a viability loss activity score of -3.34%.
For `COCC(=O)NCc1nn(-c2ccccc2)nc1C`, the viability loss activity score was 1.49%.
For `Cc1cccc[n+]1C/C=C\c1ccccc1`, the viability loss activity score was 13.2%.
Molecule `COCCn1cc(C(=O)NC2CCCCCC2)c2c3ccccc3n(C)c2c1=O` has a viability loss activity score of 2.88%.
Work on `COC(=O)C1=C(C)NC2=C(C(=O)c3ccccc32)C1c1ccc(OC)cc1` (centres undefined) yielded a viability loss activity score of -2.35%.
With `CCc1ccc(/C=C2\Cc3ccccc3C2=O)cc1` the viability loss activity score was 4.71%.
`Nc1cc(=O)[nH]c2nnc(SCc3ccc(Br)cc3)n12` showed a viability loss activity score of -1.86%.
In the case of `C=CCSc1nnc2n1CCCN2C(=O)Nc1cccc(Cl)c1`, the viability loss activity score is reported as -3.59%.
In the case of `CC(C)(C)c1ccc(/C=C/C(=O)NCCCn2ccnc2)cc1`, the viability loss activity score is reported as 0.598%.
With `CC(=O)Oc1ccc(N(C(C)=O)S(=O)(=O)c2ccc(Cl)cc2)cc1` the viability loss activity score was -1.22%.
Work on `O=C(Nc1cccc(-c2nc3ccccc3o2)c1)c1cccc(OCc2ccccc2)c1` yielded a viability loss activity score of 10.7%.
In the case of `O=C1CSC(c2ccc(Cl)cc2)N1Nc1nc(Nc2ccccc2)nc(N2CCCCC2)n1` (centres undefined), the viability loss activity score is reported as -7.31%.
With `CC(C)(C)C1=CC(=Nc2ccccc2N)C=C(C(C)(C)C)C1O` (centres undefined) the viability loss activity score was -0.524%.
Work on `COc1ccc(NC(=O)Nc2cccc3c2O[C@@H](CN(C)C(=O)NC(C)C)[C@H](C)CN([C@H](C)CO)C3=O)cc1` yielded a viability loss activity score of -0.272%.
Molecule `CC(C)c1ccc(NC(=O)c2ccc(NS(=O)(=O)c3cccs3)cc2)cc1` has a viability loss activity score of 11.3%.
`CCOc1cc(-c2cc(C)c3c(ccc4ccccc43)n2)ccc1O` gave a viability loss activity score of -1.76%.
`CC1C=CCC2C(=O)N(c3cccc(Cl)c3)C(=O)C12` (centres undefined) showed a viability loss activity score of 0.408%.
Work on `CC(=O)OCCn1c(=O)c2ccccc2c2ccccc2c1=O` yielded a viability loss activity score of 0.959%.
`CCCCS(=O)CSc1nc(-c2ccc(OC)cc2)cc(-c2ccccc2)c1C#N` (centres undefined) showed a viability loss activity score of -8.8%.
`CC(C)n1c(SCC(=O)O)nc2cc(Cl)ccc21` gave a viability loss activity score of 2.11%.
With `COCc1cc(C)nc2sc(C(N)=O)c(N)c12` the viability loss activity score was 6.31%.
Molecule `COC(OC)c1nc(SCC(=O)Nc2ccc(C(C)C)cc2)ncc1C(=O)O` has a viability loss activity score of -6.58%.
For `NNC(=O)CN1C(c2ccc(Cl)cc2)=Nc2ccc(Cl)cc2C1c1ccccc1` (centres undefined), the viability loss activity score was 4.53%.
For `Cc1ccc2oc(=O)c3cc(C(=O)NC4CCCC4)sc3c2c1`, the viability loss activity score was 4.55%.
For `C[C@H]1O[C@@H](O[C@H]2[C@@H](O)C[C@H](O[C@H]3[C@@H](O)C[C@H](O[C@H]4CC[C@]5(C)C6C[C@@H](O)[C@]7(C)[C@@H](C8=CC(=O)OC8)CC[C@]7(O)C6CC[C@@H]5C4)O[C@@H]3C)O[C@@H]2C)C[C@H](O)[C@@H]1O` (some centres undefined), the viability loss activity score was 129% (active).
With `CC[C@]1(O)C[C@@H]2CN(CCc3c([nH]c4ccccc34)[C@@](C(=O)OC)(c3cc4c(cc3OC)N(C)[C@H]3[C@@](O)(C(=O)OC)[C@H](OC(C)=O)[C@]5(CC)C=CCN6CC[C@]43[C@@H]65)C2)C1` the viability loss activity score was 64.7% (active).
Work on `O=S(=O)(Nc1ccccc1C(F)(F)F)c1ccc2c(c1)CCO2` yielded a viability loss activity score of 2.04%.
Work on `Cc1noc(C)c1NC(=O)Nc1ccc2c(c1)C(=O)N([C@H](C)CO)C[C@H](C)[C@H](CN(C)Cc1ccc(-c3ccccc3)cc1)O2` yielded a viability loss activity score of -1.86%.
With `CC1OC(OC2C(OC3C(O[C@H]4CC[C@@]5(C)C(CC[C@]6(C)C5CC=C5[C@@H]7CC(C)(C)C[C@@H](O)[C@]7(C)CC[C@]56C)C4(C)C)OC(C(=O)O)C(O)C3O)OC(CO)C(O)C2O)C(O)C(O)C1O` (some centres undefined) the viability loss activity score was 2.12%.
For `CCCCN(Cc1ccccc1)S(=O)(=O)c1ccc2c(c1)oc(=O)n2CC(=O)OCC`, the viability loss activity score was -1.44%.
`CCc1ccc(NC(=O)c2sc3[nH]c(=O)c(C(=O)O)cc3c2N)cc1` gave a viability loss activity score of -3.87%.
In the case of `COc1cc2c(cc1OC)C1CN3CCc4cc(OC)c(OC)cc4C3CN1CC2` (centres undefined), the viability loss activity score is reported as 18.2%.
With `CCCCN(C)S(=O)(=O)c1ccc2c(c1)oc(=O)n2C` the viability loss activity score was -1.52%.
`Cc1ccc(Cl)cc1N(C)C(=O)c1cc2c(-c3ccc(Cl)cc3)nn(C)c2s1` showed a viability loss activity score of -0.32%.
In the case of `CC1=C(C(=O)OCc2ccccc2)OC(N)=C(C#N)C1c1ccc(F)cc1` (centres undefined), the viability loss activity score is reported as 1.52%.
With `Cc1ccc(CN2CCSc3ccc(C(=O)Nc4ccc(F)cc4)cc32)cc1` the viability loss activity score was 0.172%.
With `O=c1cc(N2CCN(c3ccccc3)CC2)[nH]c(=O)n1-c1ccc(Cl)cc1` the viability loss activity score was 2.58%.
For `C[C@@H]1CN([C@H](C)CO)C(=O)c2cc(NS(C)(=O)=O)ccc2O[C@H]1CN(C)C(=O)Nc1cccc2ccccc12`, the viability loss activity score was -0.115%.
Molecule `COc1ccc(-c2nn(-c3ccc(C)c(Cl)c3)c3c2cnc2ccc(F)cc23)cc1OC` has a viability loss activity score of -4.15%.
In the case of `Cc1cccc(C)c1N=C1Oc2ccccc2NC1(C)c1ccccn1` (centres undefined), the viability loss activity score is reported as -0.212%.
In the case of `CCN1C(=O)c2cccc3c(NC(=S)NC(=O)c4ccccc4)ccc1c23`, the viability loss activity score is reported as 2.04%.
`CCOC(=O)C1CCN(S(=O)(=O)c2ccc(N3C(=O)CC4(CCCC4)C3=O)c(Cl)c2)CC1` showed a viability loss activity score of 1.47%.
Molecule `Cn1c(Cc2nc(-c3cnccn3)no2)nnc1SCC(=O)Nc1ccc(Cl)cc1` has a viability loss activity score of -7.21%.
